RORg inh = inhibitors of mouse ROR gamma transcriptional activity; Potency, µM (series often up to 53.6 µM), for the others: at the top dose activity change, negative = inhibition, most hits filed as inhibitors; P51450; actives 5.4% (n = 310,000); Drosophila S2 Gal4-RORgamma UAS-luciferase reporter, 20 h; note: nearly all actives have a fitted effect of over 60% in size
Target sequence (P51450 whole entry, looked up, the tested form may be a part): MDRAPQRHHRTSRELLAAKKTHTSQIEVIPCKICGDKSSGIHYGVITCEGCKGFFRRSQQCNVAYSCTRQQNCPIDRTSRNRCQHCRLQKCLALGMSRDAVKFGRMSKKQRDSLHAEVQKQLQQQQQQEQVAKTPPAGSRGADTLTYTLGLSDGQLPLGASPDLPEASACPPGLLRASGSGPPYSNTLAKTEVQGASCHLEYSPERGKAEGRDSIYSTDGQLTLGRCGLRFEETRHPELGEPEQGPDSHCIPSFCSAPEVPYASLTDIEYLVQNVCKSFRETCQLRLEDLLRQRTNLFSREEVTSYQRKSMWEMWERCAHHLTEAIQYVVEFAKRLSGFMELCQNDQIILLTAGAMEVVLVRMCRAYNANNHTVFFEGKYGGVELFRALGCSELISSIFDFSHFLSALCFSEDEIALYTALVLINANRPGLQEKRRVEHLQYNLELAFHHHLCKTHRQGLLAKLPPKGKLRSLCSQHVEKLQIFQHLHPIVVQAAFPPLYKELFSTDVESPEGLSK
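Luminescence from a UAS-regulated Photinus luciferase reporter in stably transfected Drosophila Schneider cells is measured; decreased signal marks ROR gamma inhibition. Fusion expression is induced by 700 uM copper sulfate for 20 hr.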
Gal4-VP16 FLuc = counter-screen for ROR gamma inhibitors: Gal4-VP16 reporter | Drosophila S2 Gal4-VP16 UAS-luciferase, luminescence, 20 h | Potency, µM (titrated, usually from 53.6 µM), for inactives: at the top dose activity, negative = inhibition, hits mostly inhibitors | actives 3.5% (n = 310,000) | AID 2546;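 note: Gal4-VP16 expression switched on by copper sulfate through the metallothionein promoter; nearly all actives have a fitted effect of over 50% in size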
Luc counter = counter-screen: inhibitors of Kinase-Glo firefly luciferase; Q27757; Kinase-Glo luciferase, ATP luminescence, 8 min; Potency, µM (series often up to 38.3 µM), for inactives: at the top dose activity change, negative = inhibition, usual class: inhibitors; actives 0.28% (n = 200,000); AID 1379; note: nearly all actives have a fitted effect of over 60% in size
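Recombinant Kinase-Glo luciferase, 10 uM ATP (linear range), luciferin; imidazole pH 7.2 / KCl / MgCl2 / Tween / BSA buffer; 8 min RT; luminescence.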
* marks the source's active call; other numbers are inactive results; ? = inconclusive; nt = no result given; [ ] = another dose, or the depositor's remark. Sampled rows, rich in hits. Any-hit rate of the full collection: about 6.4%. Calls come from the whole dose curve; as a rule, active = well fitted curve in the direction sought with a large enough effect; inconclusive = small, poorly fitted or top-dose-only effect, or another doubt; inactive = no such curve, though single readings can be large; an effect the other way counts as inactive or inconclusive. % is set by controls: 0 for no effect and ±100 for the full control effect; potency is the fitted concentration of half-maximal effect.

SMILES	RORg inh	Gal4-VP16 FLuc	Luc counter
N#CC1=C(S)N=C(N)C(c2nc(-c3ccccc3)cs2)C12CCCC2 (configuration not stated)	10µM*	-21%	-2%
CCOC(=O)C1=NN(c2ccc(Cl)cc2)C(=O)C1	23%	-4%	nt
Clc1ccccc1-c1nccc(NCCN2CCOCC2)n1	7%	-12%	nt
O=C(Nc1nc2ccccc2[nH]1)c1ccc(Cl)c([N+](=O)[O-])c1	2.8µM*	?	-3%
Clc1ccc(Sc2oc(/C=N/n3cnnc3)cc2Br)cc1	6%	-1%	nt
CCOC(=O)C1CCN(CC(=O)N(CC(C)C)c2c(N)n(CC(C)C)c(=O)[nH]c2=O)CC1	-4%	7%	6%
C/C(=N\NC(=S)NCc1ccccc1)c1ccco1	1.8µM*	7.1µM*	-3%
CN(c1ccc(C(=O)N/N=C/c2cccc([N+](=O)[O-])c2)cc1)S(=O)(=O)c1ccccc1	?	-13%	nt
CCOC(=O)c1ccc(N2N=C(C)/C(=C/C=C/c3ccco3)C2=O)cc1	42%	-11%	-11%
CCN(CC)c1ccc(NC(=O)c2ccc(=O)[nH]c2)cc1S(=O)(=O)Nc1ccccc1OC	-37%	?	-1%
CC(=O)Nn1c(C)nnc1-n1nc(C)cc1C	-4%[0.365 µM]	nt	-2%
O=c1[nH]c2ccc(Cl)cc2c(O)c1-c1ccccc1	1%	-10%	-7%
N#CCCS(=O)(=O)c1nnnn1-c1ccccc1	2.8µM*	4.5µM*	-4%
Cc1noc(NC(=O)c2ccc(Cl)c(Cl)c2)c1Cl	?	18µM*	0%
COc1ccc(CNc2ncnc3c2[nH]c2cc(OC)c(OC)cc23)cc1	6%	-11%	nt
COc1ccc(S(=O)(=O)N(Cc2ccccc2)c2ccccc2C(=O)O)cc1	21%[1.91 µM]	9%	nt
O=CNc1ncn[nH]1	nt	nt	-1%[7.66 µM]
S=C(NC1CCCCC1)N(CCc1ccccc1)CCc1ccccc1	10µM*	10µM*	nt
O=C(Cc1ccc(Cl)cc1)Nc1cccc(C(=O)Nc2ccccc2C(=O)O)c1	3%	-7%	nt
COc1ccc(Cc2nnc(SCC(=O)NCc3ccco3)o2)cc1	6%	?	2%
COC(=O)C1=CN(Cc2ccccc2)C=C(C(=O)OC)C1c1cc(F)ccc1F	26%	4%	nt
COC(=O)N[C@@H](/C=C/c1ccccc1)[C@@H](C)[N+](=O)[O-]	11%	-1%	4%
CC(=O)NNC(=S)NC(=O)C(c1ccccc1)c1ccccc1	?	3%	4%
Cc1ccc2c(c1)c1c(c(=O)n(-c3ccccc3C)c(=O)n1CC(=O)NCC1CCCO1)n2C (configuration not stated)	1%	-3%	nt
Oc1ccc(-c2cn3ccccc3n2)cc1	-36%	?	nt
SMILES	RORg inh	Gal4-VP16 FLuc	Luc counter
CCOc1ccc(N2CC(C(=O)Nc3nnc(Cc4ccc(OC)cc4)s3)CC2=O)cc1 (configuration not stated)	13%	24%	nt
Cc1ccc(Nc2nc(N)c3ccccc3n2)cc1Cl	17%[1.91 µM]	-24%	nt
C=CCC(C(=O)NC(C)c1ccccc1)C(=O)NC(C)c1ccccc1 (configuration not stated)	15%	1%	nt
CCCCS(=O)(=O)NC1=NCN(Cc2ccco2)CN1	-15%	-4%	0%
Cc1cc(NC(=O)CCC(=O)N(Cc2ccccc2)C2(C(=O)NC3CCCCC3)CCCC2)no1	2%	-1%	6%
COC(=O)c1ccc(NC(=S)NCCc2ccccc2C)cc1	13µM*	14µM*	0%
NC(=O)C1CCN(C(=O)COc2ccc3ccccc3c2Br)CC1	1.8µM*	?	nt
COc1ncc2nc(-c3ccc(F)cc3)c(=O)n(C)c2n1	-4%	3%	nt
COc1ccc(C(=O)CNc2ccc3ccccc3c2)cc1	13µM*	?	0%
C=CCn1c(O)c(N=NC(=S)Nc2cccc(OC)c2)c2ccccc21	0.79µM*	2.5µM*	1%
O=C1/C(=C/c2ccc(F)cc2)CCC1C1CCCC1 (configuration not stated)	-16%	?	-4%
COc1ccc(C2SCCN2C(=S)Nc2ccc(Cl)cc2)cc1 (configuration not stated)	13µM*	?	1%
COc1ccc(/C=N/OC(=O)Nc2ccccc2OC)cc1	-17%	-10%	-10%
O=C(Oc1cccc2cccnc12)c1ccco1	1.6µM*	4µM*	0%
CCOC(=O)c1c(-n2cnnn2)sc2c1CCCC2	-14%	-26%	nt
S=C(NCCN1CCOCC1)Nc1ccc(Nc2ccccc2)cc1	?	-7%	3%
c1ccc(COc2cccc(CNCc3cccnc3)c2)cc1	5%	10%[10 µM]	-4%
Cc1ccc(N(C)S(=O)(=O)c2cccc(C(=O)NC3=NCCS3)c2)cc1	?	?	-3%
CCCOc1ccc(C(=O)Nc2nc(C)c(Cc3ccc4c(c3)OCO4)s2)cc1	?	?	1%
Cc1n[nH]c(=S)n1/N=C/c1ccc(-c2ccccc2[N+](=O)[O-])o1	?	?	-3%
O=C(CCCCn1c(=S)[nH]c2ccsc2c1=O)NCc1ccc2c(c1)OCO2	14µM*	-21%	-1%
CC(CCCC(C)(C)O)NC(=O)c1cc(COc2ccc3ncccc3c2)on1 (configuration not stated)	7.9µM*	5.6µM*	-3%
Cc1ccccc1-n1nc(-c2cccnc2)cc1C(=O)NN	-19%	0%	-1%
NCCCCCCNc1nc2c(N)ncnc2n1[C@@H]1O[C@@H]2COP(=O)(O)O[C@H]2[C@H]1O	0%	0%	nt
CNc1ccc(C(=O)N2CCN(S(=O)(=O)c3ccc4c(c3)OCCCO4)CC2)cc1[N+](=O)[O-]	?	22%	nt
SMILES	RORg inh	Gal4-VP16 FLuc	Luc counter
CCCn1c(C(C)Nc2nc(-c3ccc(C)cc3)cs2)nc2cc(Cl)c(Cl)cc21 (configuration not stated)	11µM*	-8%	nt
O=C(CCCc1nc(-c2ccc(Cl)cc2)no1)Nc1cccnc1	16µM*	11µM*	-1%
Cc1nc2ccccc2n1CC(O)COc1ccccc1Cl (configuration not stated)	?	18µM*	-2%
Oc1csc(Cc2nc(-c3ccc4ccccc4c3)cs2)n1	11µM*	-36%	-8%
Oc1ccccc1/C=N/Nc1nn[nH]n1	?	-1%	nt
CCC(=O)Nc1cc(C(=O)O)ccc1Sc1ccc(C)cc1	6%	0%	nt
N#Cc1ncc(Cc2ccccc2)nc1C#N	19%[1.91 µM]	14µM*	nt
CCOC(=O)CNC(c1ccccc1)c1cc(Br)ccc1NC(=O)CCN1CCOCC1 (configuration not stated)	?	8.9µM*	0%
CC(C)c1ccc(CNC(=O)C(=O)Nc2nccs2)cc1	-36%	21%[10 µM]	-1%
Cc1cc(C(=O)N(C)CC(=O)Nc2ccc(F)c(F)c2F)no1	2%	3%	nt
O=C(Nc1ccc(N2CCOCC2)c(Cl)c1)c1ccc(Cl)cc1	35%	-8%[10 µM]	2%

Assay outcomes as filed in PubChem BioAssay.
